# According to PubChem BioAssay:
# Calls of active or inactive are those of the source. Unless noted, how the calls were made is not given here.
# What was measured:
# [1] = system: Wnt5a (protein binding on small-molecule microarray); experiment: Wnt5a binders on small-molecule microarray, primary screen, biophysical, 635/667 nm fluorescence (AID 1142); details: 635 nm fluorescence, higher = more signal;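 further: fluorescence read at 667 nm with signal to noise per printed feature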
# [2] = cell viability in Huh7 cells, primary screen, cytotoxicity control for HCV replication inhibitor project, CellTiter-Glo luminescence, basal, 48 h (AID 1143); details: Huh7 HCV replicon, higher = more signal, called active from +8 up or from −8 down;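 further: Huh7 hepatoma cells carrying a hepatitis C replication reporter with no stimulus; test concentration not given here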
# [3] = P. aeruginosa biofilm formation inhibitors, primary screen, PAO1 strain, BacTiter-Glo luminescence, LB-PBS (AID 1144); details: 12 h, higher = more signal
# [4] = CREB reporter modulators without forskolin, primary screen, cell-based, PC12, CRE-LacZ reporter, unstimulated (AID 1145); details: no forskolin, luminescence, 4.5 h, higher = more signal, called active from +8 up or from −8 down
# [5] = CREB reporter modulators under forskolin, primary screen, cell-based, PC12, CRE-LacZ reporter, forskolin-stimulated (AID 1146); details: luminescence, 4.5 h, higher = more signal, called active from +8 up or from −8 down;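 further: PC12 cells with 6xCRE LacZ reporter stimulated by forskolin 10 µM; beta-galactosidase reporter signal reflecting CREB driven transcription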
# [6] = molecular target: Streptavidin (Streptomyces avidinii) (UniProt P22629); experiment: streptavidin binders on small-molecule microarray, primary screen, artefact control for SMM compound annotation, biophysical, 635/667 nm fluorescence (AID 1147); details: streptavidin binding, higher = more signal;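 further: signal reflects streptavidin binding to arrayed compounds as a control protein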
# Chain of Streptavidin (Streptomyces avidinii) (P22629 whole entry, looked up): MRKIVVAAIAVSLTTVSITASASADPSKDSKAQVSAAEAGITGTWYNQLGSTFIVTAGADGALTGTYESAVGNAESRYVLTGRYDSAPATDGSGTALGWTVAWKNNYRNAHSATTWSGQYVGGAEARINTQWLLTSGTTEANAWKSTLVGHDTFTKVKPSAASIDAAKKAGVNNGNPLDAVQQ
# [7] = small-molecule binders of probe aInhba, primary screen, biochemical, small-molecule microarray, 635/667 nm fluorescence (AID 1148); details: higher = more signal;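 further: score merges 667nm spot fluorescence with signal-to-noise for antibody binding to printed compounds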
# [8] = molecular target: Torsin-1A (Homo sapiens) (UniProt O14656); experiment: torsin A binders from cell lysate, primary screen, small-molecule microarray, wild-type, 635/667 nm (AID 1149); details: COS7 hTOR1A-WT lysate, 635 nm fluorescence, higher = more signal
# Chain of Torsin-1A (Homo sapiens) (O14656 whole entry, looked up): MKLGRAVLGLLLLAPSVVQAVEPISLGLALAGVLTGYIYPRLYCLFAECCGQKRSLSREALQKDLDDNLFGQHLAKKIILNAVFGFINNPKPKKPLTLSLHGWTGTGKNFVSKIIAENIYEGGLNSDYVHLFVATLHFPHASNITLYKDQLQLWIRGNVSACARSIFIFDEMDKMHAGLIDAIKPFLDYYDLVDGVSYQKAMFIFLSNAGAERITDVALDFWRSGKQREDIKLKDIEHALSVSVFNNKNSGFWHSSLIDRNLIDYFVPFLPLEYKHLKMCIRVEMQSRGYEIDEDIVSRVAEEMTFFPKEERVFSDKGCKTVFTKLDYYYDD
# [9] = molecular target: Torsin-1A (Homo sapiens) (UniProt O14656); experiment: small-molecule binders of mutant TOR1A in lysate, primary screen, cell lysate, small-molecule microarray, COS7 lysate, 635/667 nm fluorescence (AID 1150); details: COS7 hTOR1A mutant lysate, 635 nm fluorescence, higher = more signal;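 further: score pools 667 nm emission and signal to noise measuring lysate protein binding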
# [10] = system: Sonic hedgehog protein (Shh); experiment: small-molecule binders of Shh protein, primary screen, biochemical, small-molecule microarray, 635/667 nm fluorescence (AID 1151); details: small-molecule microarray binding, 635 nm fluorescence; higher = more signal;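 further: Shh protein binding to compounds spotted on small-molecule microarray slides; score combines spot fluorescence intensity with signal-to-noise across triplicate slides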
# [11] = E. coli DRC41 culture turbidity changes, primary screen, E. coli filamentation inducer project, strain DRC41, OD650, 48 h (AID 1152);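 further: E. coli MC1000 strain DRC41 lacking acrAB efflux pump and sulA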; details: E. coli DRC41 (acrAB sulA), higher = more signal, called active from +8 up or from −8 down
# [12] = small-molecule binders of probe aLefty1, primary screen, biochemical, small-molecule microarray, 635/667 nm fluorescence (AID 1153); details: higher = more signal;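 further: score merges spot fluorescence with signal-to-noise ratio from the scanned slide images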
# [13] = PSAC antagonists in infected red cells, primary screen, cell-based, P. falciparum Indochina, OD700, 1 h (AID 1154); details: P. falciparum Indochina infected RBC osmotic lysis, higher = more signal, called active from +8 up or from −8 down
# [14] = PSAC antagonists in infected red cells, primary screen, cell-based, P. falciparum Indochina, OD700, 2 h (AID 1155);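 further: lysis reports solute entry through the parasite surface anion channel PSAC; channel blockers reduce lysis of infected cells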; details: P. falciparum Indochina infected erythrocytes, osmotic lysis OD700; higher = more signal, called active from +8 up or from −8 down
# [15] = osmotic lysis modulators in infected erythrocytes, primary screen, PSAC antagonist project, cell-based, P. falciparum Indochina, OD700, 3 h (AID 1156); details: higher = more signal, called active from +8 up or from −8 down
# [16] = PSAC antagonists in infected red cells, primary screen, cell-based, P. falciparum Indochina, OD700, 18 h (AID 1157); details: P. falciparum Indochina infected erythrocytes, osmotic lysis OD700, 18 h; higher = more signal, called active from +8 up or from −8 down
# [17] = modulators of S6 phosphorylation in cells, primary screen, cell-based, A549, cytoblot, luminescence, serum-stimulated (AID 1158); details: A549 phospho-S6 cytoblot, 5 h, higher = more signal;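 further: serum-stimulated A549 lung adenocarcinoma cells; signal is phosphorylated S6 detected by cytoblot immunostaining with HRP secondary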
# [18] = molecular target: NADPH oxidase 2 (Homo sapiens) (UniProt P04839); experiment: NOX2-dependent H2O2 signal modulators, primary screen, NOX inhibitor project, cell-based, HEK293-NOX2, PMA-stimulated, Amplex Red fluorescence (AID 1159); details: 45 min, higher = more signal, called active from +8 up or from −8 down; further: test concentration not given here
# Chain of NADPH oxidase 2 (Homo sapiens) (P04839 whole entry, looked up): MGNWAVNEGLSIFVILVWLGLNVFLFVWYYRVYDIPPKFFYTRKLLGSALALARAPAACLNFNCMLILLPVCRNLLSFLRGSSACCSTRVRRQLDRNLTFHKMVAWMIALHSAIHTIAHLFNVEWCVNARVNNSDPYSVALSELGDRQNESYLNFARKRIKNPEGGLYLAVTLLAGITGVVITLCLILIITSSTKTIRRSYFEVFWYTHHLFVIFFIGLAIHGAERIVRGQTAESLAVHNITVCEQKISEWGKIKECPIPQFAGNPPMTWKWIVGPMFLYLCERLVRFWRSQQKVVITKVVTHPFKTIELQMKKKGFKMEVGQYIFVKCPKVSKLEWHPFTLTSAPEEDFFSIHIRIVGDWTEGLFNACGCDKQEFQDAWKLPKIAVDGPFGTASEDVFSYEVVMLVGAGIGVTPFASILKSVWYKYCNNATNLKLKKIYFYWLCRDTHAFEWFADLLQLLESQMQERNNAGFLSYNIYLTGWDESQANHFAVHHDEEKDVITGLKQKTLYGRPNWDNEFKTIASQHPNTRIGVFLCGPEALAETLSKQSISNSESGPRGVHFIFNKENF
# [19] = molecular target: NADPH oxidase 4 (Homo sapiens) (UniProt Q9NPH5); experiment: NOX4-dependent H2O2 signal modulators, primary screen, NOX inhibitor project, cell-based, HEK293-NOX4, tetracycline-induced, Amplex Red fluorescence (AID 1160); details: 45 min, higher = more signal, called active from +8 up or from −8 down
# Chain of NADPH oxidase 4 (Homo sapiens) (Q9NPH5 whole entry, looked up): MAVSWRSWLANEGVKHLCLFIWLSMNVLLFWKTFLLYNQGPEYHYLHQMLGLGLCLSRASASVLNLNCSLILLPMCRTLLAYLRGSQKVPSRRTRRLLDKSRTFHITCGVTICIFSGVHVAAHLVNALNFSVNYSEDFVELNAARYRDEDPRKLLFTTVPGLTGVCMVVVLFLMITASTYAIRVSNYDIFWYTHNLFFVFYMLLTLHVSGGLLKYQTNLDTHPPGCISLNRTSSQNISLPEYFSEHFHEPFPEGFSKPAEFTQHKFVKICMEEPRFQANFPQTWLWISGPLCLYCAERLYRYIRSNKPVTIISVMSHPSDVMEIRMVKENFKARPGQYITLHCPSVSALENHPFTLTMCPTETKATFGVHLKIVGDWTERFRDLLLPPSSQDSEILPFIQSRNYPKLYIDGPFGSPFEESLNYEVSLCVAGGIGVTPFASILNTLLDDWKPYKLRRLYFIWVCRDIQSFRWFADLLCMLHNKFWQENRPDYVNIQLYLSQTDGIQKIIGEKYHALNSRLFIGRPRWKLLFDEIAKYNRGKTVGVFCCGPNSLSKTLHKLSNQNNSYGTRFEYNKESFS
# [20] = molecular target: NADPH oxidase 5 (Homo sapiens) (UniProt Q96PH1); experiment: NOX5-dependent H2O2 signal modulators, primary screen, NOX inhibitor project, cell-based, HEK293-NOX5, Amplex Red fluorescence (AID 1161); details: HEK293-NOX5, ionomycin, 45 min, higher = more signal
# Chain of NADPH oxidase 5 (Homo sapiens) (Q96PH1 whole entry, looked up): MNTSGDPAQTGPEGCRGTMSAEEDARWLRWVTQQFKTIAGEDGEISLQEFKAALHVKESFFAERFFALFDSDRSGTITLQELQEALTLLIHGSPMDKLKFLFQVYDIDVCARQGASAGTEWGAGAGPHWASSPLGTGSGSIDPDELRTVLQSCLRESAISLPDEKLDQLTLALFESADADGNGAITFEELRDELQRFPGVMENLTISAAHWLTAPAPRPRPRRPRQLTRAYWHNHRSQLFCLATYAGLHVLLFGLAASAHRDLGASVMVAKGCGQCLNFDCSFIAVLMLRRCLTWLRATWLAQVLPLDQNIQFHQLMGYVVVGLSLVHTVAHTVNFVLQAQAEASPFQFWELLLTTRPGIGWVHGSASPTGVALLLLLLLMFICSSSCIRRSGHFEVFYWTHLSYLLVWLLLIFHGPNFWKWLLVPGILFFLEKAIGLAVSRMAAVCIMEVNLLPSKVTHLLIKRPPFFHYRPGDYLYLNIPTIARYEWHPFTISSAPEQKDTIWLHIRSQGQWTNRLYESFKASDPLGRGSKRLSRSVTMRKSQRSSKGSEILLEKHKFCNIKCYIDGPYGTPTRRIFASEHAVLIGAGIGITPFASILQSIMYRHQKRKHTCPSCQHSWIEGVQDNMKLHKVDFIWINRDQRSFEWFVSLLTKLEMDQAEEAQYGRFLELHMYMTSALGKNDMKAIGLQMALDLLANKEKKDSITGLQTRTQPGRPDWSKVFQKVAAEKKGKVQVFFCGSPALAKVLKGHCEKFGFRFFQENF
SMILES,composite z-score [1],z-score [2],z-score [3],z-score [4],z-score [5],composite z-score [6],composite z-score [7],composite z-score [8],composite z-score [9],composite z-score [10],z-score [11],composite z-score [12],z-score [13],z-score [14],z-score [15],z-score [16],z-score [17],z-score [18],z-score [19],z-score [20]
COC(=O)[C@H](C)NC(=O)CC=C[C@@H](C)[C@@H]1C=C[C@H](O)[C@@H](CO)O1,0.355,0.301 (inactive),1 (inactive),-0.434 (inactive),0.222 (inactive),0.116,-0.0918,0.945,0.394,1.39,0.645 (inactive),-0.269,-0.488 (inactive),0.544 (inactive),-0.0002 (inactive),0.0748 (inactive),0.244,0.534 (inactive),0.62 (inactive),-0.231
COc1ccc(O[C@H]2C=C[C@@H](c3ccccc3)O[C@@H]2CON=C(C)CCN2CCCc3nc(C)c(C)cc32)cc1,0.0474,-0.381 (inactive),-0.291 (inactive),2.46 (inactive),0.544 (inactive),0.294,-0.0079,0.476,0.46,0.661,0.379 (inactive),0.0341,4.35 (inactive),0.711 (inactive),0.938 (inactive),0.588 (inactive),-0.121,-1.81 (inactive),-0.049 (inactive),-0.297
Cc1cc(C)c(-c2cc([C@H](C)ON=C[C@@H](C)[C@H](OCc3ccccc3)C(C)C)on2)c(C)c1,-0.18,-0.295 (inactive),1.45 (inactive),0.0944 (inactive),-0.549 (inactive),0.0366,-0.242,-0.477,-0.273,-0.16,-0.3 (inactive),-0.0501,0.859 (inactive),0.541 (inactive),-0.831 (inactive),0.195 (inactive),-0.408,-0.467 (inactive),-0.299 (inactive),-0.45
CCOC(=O)[C@H](Cc1ccccc1)NC(=O)CCC1CC(OC(=O)NCc2ccc3c(c2)OCO3)CC2(CCCC(COC(=O)NCCc3ccc(Cl)cc3)O2)O1 (stereo not given in full),0.0468,-1.42 (inactive),-1.89 (inactive),-0.0696 (inactive),-0.71 (inactive),1.14,-0.0221,0.147,0.214,1.11,-0.393 (inactive),-0.281,1.44 (inactive),-0.0302 (inactive),-0.249 (inactive),-0.741 (inactive),1.51,-0.194 (inactive),0.396 (inactive),1.63
CCN(CC)CC(O)CN1CCCCc2nc(C)c(C)cc21 (stereo not given),0.0321,-1.1 (inactive),-1.67 (inactive),-0.161 (inactive),-0.71 (inactive),0.551,-0.183,0.57,0.029,0.261,0.219 (inactive),-0.0544,-0.446 (inactive),-1.31 (inactive),0.273 (inactive),-1.55 (inactive),1.43,0.776 (inactive),-0.622 (inactive),0.419
COc1ccc(COC(=O)NN=C2C[C@@H](O)[C@@H](O)[C@@H]3[C@@H]4C(=O)N([C@@H](C)c5ccccc5)C(=O)[C@@H]4CC[C@H]23)cc1,0.366,-1.71 (inactive),-0.183 (inactive),1.79 (inactive),-0.183 (inactive),1.02,0.0667,-0.982,0.106,-0.983,0.486 (inactive),0.751,7.67 (inactive),0.805 (inactive),-0.0805 (inactive),0.501 (inactive),-0.34,0.947 (inactive),0.672 (inactive),-0.419
CC(CCC(=O)OC[C@H]1O[C@H](C#Cc2ccccc2)C=C[C@@H]1Oc1ccc(C)cc1)=NO[C@H](C)c1cn([C@@H]2COC[C@H]2O)nn1,-0.0352,-0.783 (inactive),-0.763 (inactive),3.17 (inactive),-0.0087 (inactive),0.197,-0.101,0.587,0.326,0.39,-0.6 (inactive),-0.191,26.8 (active),3.78 (inactive),1.38 (inactive),-0.643 (inactive),1.2,-2.39 (inactive),-0.358 (inactive),-3.36
CCCNC(=O)OC[C@H]1O[C@H](CCON=C2c3cc(OC)ccc3O[C@H](c3cccc(OC)c3)[C@H]2O)C=C[C@@H]1Oc1ccc(OC)cc1,0.298,-0.69 (inactive),0.298 (inactive),4.37 (inactive),0.469 (inactive),0.474,-0.0011,0.442,0.818,0.436,0.447 (inactive),-0.0637,3.13 (inactive),0.855 (inactive),0.431 (inactive),0.563 (inactive),-0.641,0.461 (inactive),0.455 (inactive),-0.473
